# High-throughput results from PubChem BioAssay.
# Hits are enriched below; roughly 1.3% of the tested compounds scored in any of these assays.
# TSG101-PTAP inh = inhibitors of HIV-1 PTAP binding to human TSG101, validation | Fluorescence polarization, FITC-PTAP peptide/Tsg101, 20 min | Q99816 | Potency, µM (top dose mostly 115 µM), most hits filed as inhibitors | AID 1347069 | 44,000 tested, under 10 active; further: 0% is about no effect
# Target sequence (Q99816 whole entry, looked up): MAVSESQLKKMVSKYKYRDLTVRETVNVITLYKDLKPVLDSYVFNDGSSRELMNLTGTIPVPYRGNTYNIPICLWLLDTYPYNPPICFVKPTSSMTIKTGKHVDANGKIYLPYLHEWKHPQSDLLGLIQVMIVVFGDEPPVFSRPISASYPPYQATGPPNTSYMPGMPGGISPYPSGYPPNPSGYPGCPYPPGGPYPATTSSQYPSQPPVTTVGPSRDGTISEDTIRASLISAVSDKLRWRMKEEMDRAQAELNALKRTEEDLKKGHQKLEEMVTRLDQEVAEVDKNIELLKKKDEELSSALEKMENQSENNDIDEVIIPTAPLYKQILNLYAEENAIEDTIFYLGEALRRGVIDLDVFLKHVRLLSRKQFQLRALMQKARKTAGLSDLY
#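 FITC-labeled PTAP peptide (50 nM final) binding to Tsg101 binding domain (10 uM final) read by fluorescence polarization after 20 min at r.t. in HEPES pH 7.5 buffer. Actives by CRC class, <25 µM.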
# HTT prom inh = inhibits huntingtin promoter activity. HEK293 HTT promoter firefly luciferase reporter, 24 h. Potency, µM (top dose mostly 57.5 µM), without a hit: top-dose activity change, negative = inhibition, hits mostly inhibitors. hit rate 0.93% among 48,000; further: nearly all actives have a fitted effect of over 50% in size
#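 Firefly luciferase signal from promoter-reporter HEK293 cells was scaled between vehicle (0%) and zero RLU (-100%). Compounds were tested at final concentrations of up to 57.5 uM over 24 h at 37 degrees C. PTC124 at 50 uM final served as control inhibitor.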
# FH mod = Identification of activators of human fumarate hydratase by quantitative high-throughput screening; hit rate 0.22% among 54,000; Fumarate hydratase, mitochondrial (Homo sapiens), P07954; AID 1347055, 2019; Potency, µM (series often up to 79.9 µM), for the others: top-dose activity change, negative = inhibition, most hits filed as inhibitors; FH coupled MDH/diaphorase resazurin fluorescence, 15 min; further: on the % scale 0 is the no-effect control and ±100 the full control effect; the screen sought activators but most active calls are inhibition curves; nearly all actives have a fitted effect of over 45% in size
# HTT-AS act = activates huntingtin-antisense promoter activity | hit rate 0.24% among 48,000 | HEK293 HTT-AS promoter firefly luciferase reporter, 24 h; response scale: percent change from vehicle, -100% = no light | Potency, µM (highest dose often 57.5 µM), inactives show top-dose activity change, positive = activation, actives largely listed as activators; further: nearly all actives have a fitted effect of over 55% in size
#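 Firefly luciferase signal from promoter-reporter HEK293 cells was scaled between vehicle (0%) and zero RLU (-100%). Compounds were tested at final concentrations of up to 57.5 uM over 24 h at 37 degrees C. PTC124 at 50 uM final served as control inhibitor.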
# Numbers without * were called inactive; i = inactive; ? = inconclusive; . = not tested or not shown; ! = not active in a repeat; [ ] = dose if it differs, or a comment. The call rests on the fitted dose curve; in most records, active means well fitted curve in the direction sought with a large enough effect; inconclusive means small, poorly fitted or top-dose-only effect, or another doubt; inactive means no such curve, though single readings can be large; an effect the other way counts as inactive or inconclusive. Potency means the concentration at half of the fitted maximal effect.
SMILES,TSG101-PTAP inh,HTT prom inh,FH mod,HTT-AS act
Cc1ccccc1Cn1cccc(C(=O)Nc2nc3ccccc3s2)c1=O,i,0.32µM*,-6%,-82%
Cc1cccc(Cn2cccc(C(=O)Nc3ccc(F)cc3F)c2=O)c1,i,28µM*,2%,-34%
O=C1OC(c2ccc(O)c(S(=O)(=O)O)c2)(c2ccc(O)c(S(=O)(=O)O)c2)c2c(Br)c(Br)c(Br)c(Br)c21,.,-5%,28µM*,0%
O=C(Nc1ccc2c(c1)OCCO2)c1cccn(Cc2cccc(F)c2)c1=O,i,0%,?,7%
CCCN1CCO[C@@H]2c3cc(O)ccc3OC[C@H]21,.,.,4%[53.3 µM],.
COc1ccc(C23CCC(=O)C=C2N(C)CC3)cc1OC (centres undefined),.,.,-2%,.
C/C=C(\C)C(=O)OC1CC2C(CC=C3CC(OC4CC(OC)C(OC5CC(OC)C(OC6OC(C)C(OC7OC(CO)C(O)C(O)C7O)C(OC)C6O)C(C)O5)C(C)O4)CCC32C)C2(O)CCC(C(C)=O)C12C (centres undefined),.,.,2%[20.6 µM],.
CC1(C)C(=O)N(c2ccc(C#N)c(C(F)(F)F)c2)C(=S)N1c1ccc(C(N)=O)c(F)c1,.,.,1%,.
Nc1c(C(=O)Nc2ccc(OC(F)(F)F)cc2)sc2nc3c(cc12)N1CCC3CC1,i,7.9µM*,-7%,-60%
C=C1C(=O)CC2OC2(C)CC2OC(=O)C(=C)C2C(O)C1OC(=O)/C(C)=C\C (centres undefined),.,.,-1%[53.3 µM],.
CCN1C[C@]2(COC)[C@H](O)C[C@H](OC)[C@]34[C@@H]5C[C@]6(O)[C@H](OC(=O)c7ccccc7)[C@@H]5[C@@](O)([C@H]([C@H](OC)[C@H]23)[C@@H]14)[C@@H](O)[C@@H]6OC,.,.,2%[53.3 µM],.
N#C/C(=C/c1ccc(O)c(O)c1)C(N)=S,.,.,13µM*!,.
CCN1C[C@@]2(COC)C3[C@@H](OC)C4[C@H]1C3([C@@H]1C[C@@]3(O)[C@H](OC(=O)c5ccccc5)[C@@H]1[C@]4(OC(C)=O)[C@@H](O)[C@@H]3OC)[C@H](OC)C[C@H]2O,.,.,-23%[53.3 µM],.
CCOC(=O)c1ccc(NC(=O)c2cccn(Cc3ccccc3F)c2=O)cc1,i,1.4µM*,1%,-49%
COC1CC(OC2CCC3(C)C(=CCC4C3CCC3(C)C(C(C)OC5OC(COC6OC(CO)C(O)C(O)C6O)C(O)C(O)C5O)CCC43O)C2)OC(C)C1OC1OC(C)C(O)C(OC)C1O (centres undefined),.,.,9%[20.6 µM],.
CCCN1CCc2cccc3c2[C@H]1Cc1ccc(O)c(O)c1-3,.,.,7.9µM*,.
CN(N=O)c1cc(O)ccc1O,.,.,2.2µM*,.
